Test results taken from PubChem BioAssay AID1159580 (chemical genetic matrix, 2015).
Screen size: about 5,500 compounds; about 2,000 (36%) were called active. About 18% were inconclusive and are not listed. Rule as the data show it: active = normalized growth mostly below about 0.91 (no sharp cut-off); inconclusive = no clear call, values can overlap the other calls; inactive = mostly above about 0.92. The list shows a part of the results.

Test: chemical genetic growth profiling, strain panel (AID 1159580);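 also: tested at 20 µM; growth read once vehicle control cultures reached saturation at 30 °C; 1 = growth at the plate median or of vehicle wells; lower values mean less growth of the strain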
Conditions: S. cerevisiae deletion strains, growth OD

Measured: normalized growth

CCOc1ccc(C(=O)c2ccc(O)c(O)c2O)cc1
inactive: locus YJR075W, strain HOC1, stronger effect = lower value 0.928 | locus YKL009W, strain mrt4, stronger effect = lower value 0.983 | locus YKL068W, stronger effect = lower value 0.97 | locus YKL085W, strain MDH1 (second series), stronger effect = lower value 0.967 | locus YKL085W, strain MDH1, stronger effect = lower value 0.967 | locus YKR001C, strain vps1, stronger effect = lower value 0.916 | locus YKR026C, strain gcn3, stronger effect = lower value 0.941 | locus YKR091W, strain srl3, stronger effect = lower value 0.965 | locus YLL001W, strain dnm1, stronger effect = lower value 0.932 | locus YLL026W, stronger effect = lower value 0.952 | locus YLL041C, strain sdh2, stronger effect = lower value 0.937 | locus YLR027C, strain aat2, stronger effect = lower value 0.947 | locus YLR039C, strain RIC1, stronger effect = lower value 0.777 | locus YLR102C, strain apc9, stronger effect = lower value 0.995 | locus YLR113W, strain HOG1, stronger effect = lower value 0.903 | locus YLR258W, strain gsy2, stronger effect = lower value 0.934 | locus YLR262C, strain YPT6, stronger effect = lower value 0.896 | locus YLR320W, strain mms22, stronger effect = lower value 0.88 | locus YLR370C, strain arc18, stronger effect = lower value 0.95 | locus YLR384C, strain iki3, stronger effect = lower value 0.936 | locus YML032C, strain rad52, stronger effect = lower value 0.994 | locus YML120C, strain ndi1, stronger effect = lower value 0.928 | locus YML124C, strain tub3, stronger effect = lower value 0.967 | locus YMR078C, strain ctf18, stronger effect = lower value 0.965 | locus YMR125W, strain sto1, stronger effect = lower value 0.958 | locus YMR129W, stronger effect = lower value 0.963 | locus YMR307W, strain GAS1, stronger effect = lower value 0.787 | locus YNL067W, strain RPL9B, stronger effect = lower value 0.869 | locus YNL071W, strain lat1, stronger effect = lower value 0.963 | locus YNL183C, strain NPR1, stronger effect = lower value 0.852 | locus YNL248C, strain rpa49, stronger effect = lower value 0.98 | locus YNL250W, strain rad50, stronger effect = lower value 0.981 | locus YNL298W, strain CLA4, stronger effect = lower value 0.941 | locus YNL307C, strain MCK1, stronger effect = lower value 0.951 | locus YNL322C, strain KRE1 (second series), stronger effect = lower value 0.943 | locus YNR049C, strain mso1, stronger effect = lower value 0.954 | locus YOL006C, strain TOP1, stronger effect = lower value 0.656 | locus YOL012C, strain htz1 0.425 | locus YOR070C, strain gyp1, stronger effect = lower value 0.941 | locus YOR080W, strain dia2, stronger effect = lower value 0.954 | locus YOR136W, strain idh2, stronger effect = lower value 0.962 | locus YOR184W, strain ser1, stronger effect = lower value 0.882 | locus YOR231W, strain MKK1, stronger effect = lower value 0.931 | locus YOR270C, strain vph1, stronger effect = lower value 0.81 | locus YOR316C, strain cot1, stronger effect = lower value 0.983 | locus YPL055C, strain LGE1, stronger effect = lower value 0.841 | locus YPL240C, strain hsp82, stronger effect = lower value 0.949 | locus YPL241C, strain CIN2, stronger effect = lower value 0.969 | locus YPL256C, strain CLN2, stronger effect = lower value 0.984 | locus YPR119W, strain clb2, stronger effect = lower value 0.991 | locus YPR141C, strain kar3, stronger effect = lower value 0.964
active: locus YKL160W, strain elf1, stronger effect = lower value 0.9 | locus YLR058C, strain SHM2, stronger effect = lower value 0.631 | locus YLR221C, strain rsa3, stronger effect = lower value 0.887 | locus YLR262C, strain YPT6 (second series), stronger effect = lower value 0.803 | locus YLR268W, strain sec22, stronger effect = lower value 0.84 | locus YLR330W, strain CHS5, stronger effect = lower value 0.884 | locus YLR342W, strain FKS1, stronger effect = lower value 0.891 | locus YLR357W, strain rsc2, stronger effect = lower value 0.691 | locus YLR371W, strain rom2, stronger effect = lower value 0.776 | locus YLR418C, strain cdc73, stronger effect = lower value 0.715 | locus YML016C, strain PPZ1, stronger effect = lower value 0.83 | locus YMR058W, strain fet3, stronger effect = lower value 0.384 | locus YMR205C, strain PFK2, stronger effect = lower value 0.825 | locus YMR223W, strain ubp8, stronger effect = lower value 0.874 | locus YMR231W, strain pep5, stronger effect = lower value 0.9 | locus YMR263W, strain SAP30, stronger effect = lower value 0.884 | locus YNL153C, strain GIM3, stronger effect = lower value 0.853 | locus YNL209W, strain ssb2, stronger effect = lower value 0.76 | locus YNL233W, strain BNI4, stronger effect = lower value 0.866 | locus YNL271C, strain bni1, stronger effect = lower value 0.911 | locus YNL322C, strain KRE1, stronger effect = lower value 0.821 | locus YNR052C, strain pop2, stronger effect = lower value 0.792 | locus YOL147C, strain pex11, stronger effect = lower value 0.84 | locus YOR001W, strain rrp6, stronger effect = lower value 0.867 | locus YOR061W, strain CKA2, stronger effect = lower value 0.852 | locus YOR069W, strain VPS5, stronger effect = lower value 0.88 | locus YOR083W, strain WHI5, stronger effect = lower value 0.887 | locus YOR106W, strain vam3, stronger effect = lower value 0.711 | locus YOR144C, strain elg1, stronger effect = lower value 0.867 | locus YOR265W, strain rbl2, stronger effect = lower value 0.913 | locus YOR290C, strain snf2, stronger effect = lower value 0.67 | locus YPL051W, strain arl3, stronger effect = lower value 0.807 | locus YPL078C, strain atp4, stronger effect = lower value 0.885 | locus YPL106C, strain sse1, stronger effect = lower value 0.839 | locus YPR163C, strain tif3, stronger effect = lower value 0.901 | locus YPR167C, strain met16, stronger effect = lower value 0.897 | strain wtn01, stronger effect = lower value 0.864
